# This is a sample that favours compounds with a hit; in the whole collection about 4% have one here.
# GALC G270D act: galactocerebrosidase G270D activity enhancement, cell-based. P54803. 145M-Twi-hGALC-G270D cells (Twitcher mouse brain line with human GALC G270D), HMU-beta-Gal fluorescence, 48 h. Potency, µM (series often up to 57.5 µM), actives largely listed as activators. hit rate 0.1% among 45,000. AID 1159614; also: potency is read from the fitted curve at half-maximal effect; 0% is about no effect; nearly all actives have a fitted effect of over 65% in size
#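 Fluorescence readout: HMU-β-gal cleavage by mutant GALC (0.1 mM final, citrate/phosphate pH 5.2 with 1 mg/mL taurocholate), stopped with carbonate/bicarbonate plus Triton X-100. Cells: murine Twitcher 145M-Twi expressing human G270D GALC; qHTS for activators.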
# p53null 32C tox: selectivity test: cytotoxicity in p53 null cells, permissive temperature | AID 903 | H1299-neo p53 null cells, ATP luminescence, 24 h, 32C | Potency, µM (highest dose often 46.1 µM), without a hit: at the highest dose activity change, negative = cytotoxicity, actives largely listed as cytotoxic | hit rate 0.62% among 55,000;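 also: potency is read from the fitted curve at half-maximal effect; 0% = DMSO only and -100% = full killing by 100 µM tamoxifen; nearly all actives have a fitted effect of over 55% in size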
#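 Cytotoxicity: H1299-neo (no p53), 32C, 24 h treatment. Concentrations up to 46 uM. Readout cellular ATP, luminescence. Normalization to DMSO basal and tamoxifen 100 uM maximal kill.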
# p53null 39C tox: selectivity test: cytotoxicity in p53 null cells, nonpermissive temperature; AID 904; Potency, µM (titrated, usually from 46.1 µM), for the others: top-dose activity, negative = cell killing, actives largely listed as cytotoxic; hit rate 0.97% among 55,000; H1299 p53-null (neo) cells, 39C, ATPlite viability, 24 h;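 also: potency is read from the fitted curve at half-maximal effect; 0% = DMSO only and -100% = full killing by 100 µM tamoxifen; nearly all actives have a fitted effect of over 50% in size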
#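 H1299 lung cancer cells, p53-null (H1299-neo) or expressing p53 A138V (H1299-p53A138V), were plated overnight at 37C, then exposed to compounds at up to 46 uM for 24 hr at 39C. Viability was read by ATP-based luminescence.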
# GPR32 ag: GPR32 (DRV1) agonism, beta-arrestin recruitment; O75388; CHO-K1 GPR32 beta-arrestin PathHunter luminescence, 90 min; zero percent set by DMSO-only wells; activation, % at 76.9 µM; hit rate 2.5% among 48,000; AID 1346428;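 active = activation of at least 60% and not above a set upper limit, about 1 call in 100 departs from these limits; inconclusive = activation of 40% to 60%, or above that upper limit; inactive = activation under 40%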; also: 0% is about no effect
# Target sequence (O75388 whole entry, looked up): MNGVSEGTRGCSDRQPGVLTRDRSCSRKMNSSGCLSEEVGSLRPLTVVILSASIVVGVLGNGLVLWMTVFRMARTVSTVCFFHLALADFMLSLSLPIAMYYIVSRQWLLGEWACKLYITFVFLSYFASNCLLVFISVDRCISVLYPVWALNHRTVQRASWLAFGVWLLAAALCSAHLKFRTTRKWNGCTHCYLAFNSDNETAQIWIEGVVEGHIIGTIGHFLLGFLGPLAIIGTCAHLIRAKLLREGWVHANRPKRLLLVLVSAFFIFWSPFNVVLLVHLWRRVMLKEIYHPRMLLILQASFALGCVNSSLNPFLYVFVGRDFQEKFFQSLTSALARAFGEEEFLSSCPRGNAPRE
#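 Beta-arrestin recruitment read-out: luminescence from complemented beta-Gal in CHO-K1 GPR32 PathHunter cells, measured 1 h after detection reagent at ambient temperature following 90 min compound exposure at 37 °C; DMSO served as basal (EC0) control.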
# SKOV3 invasion: blocks SKOV3ip1 adhesion and invasion in omental model. SKOV3ip1-GFP adhesion/invasion on 3D omental model, fluorescence. Potency, µM (doses to about 45.8 µM), for the others: top-dose activity change, negative = inhibition, most hits filed as inhibitors. hit rate 0.1% among 46,000. AID 1963576;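 also: potency is read from the fitted curve at half-maximal effect; plate controls were DMSO wells for no effect and tomatine positive control wells for full effect; nearly all actives have a fitted effect of over 65% in size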
#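 A 3D layer of primary human omental fibroblasts, mesothelial cells, fibronectin and collagen I, grown 48 hr, received SKOV3ip1-GFP cells in serum-free medium plus compounds at 0.36-46 umol/L. After 2 hr RT and 16 hr 37 C, fixed adherent GFP cells were counted; normalized to DMSO and tomatine.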
# NTMT1 inhibitor: NTMT1 methyltransferase inhibition. Q9BV86. NTMT1 MTase-Glo SAH luminescence, purified enzyme. Potency, µM (highest dose often 114 µM), without a hit: at the highest dose activity change, negative = inhibition, hits mostly inhibitors. hit rate 2.5% among 59,000;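 also: potency is read from the fitted curve at half-maximal effect; plate controls were DMSO vehicle for no effect and no enzyme for full effect; nearly all actives have a fitted effect of over 65% in size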
# Target sequence (Q9BV86 whole entry, looked up): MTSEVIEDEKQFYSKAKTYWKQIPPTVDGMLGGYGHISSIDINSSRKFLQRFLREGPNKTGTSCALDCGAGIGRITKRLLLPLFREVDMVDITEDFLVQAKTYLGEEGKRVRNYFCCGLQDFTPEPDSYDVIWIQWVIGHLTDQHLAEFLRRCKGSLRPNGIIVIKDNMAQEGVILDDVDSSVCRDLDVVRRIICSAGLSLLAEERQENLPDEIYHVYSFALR
# * marks the source's active call; other numbers are inactive results; i = inactive; ? = inconclusive; / = no result given; [ ] = remark or other dose. Unless noted, calls follow the shape of the dose curve; as a rule, active = well fitted curve in the direction sought with a large enough effect; inconclusive = small, poorly fitted or top-dose-only effect, or another doubt; inactive = no such curve, though single readings can be large; an effect the other way counts as inactive or inconclusive.
SMILES,GALC G270D act,p53null 32C tox,p53null 39C tox,GPR32 ag,SKOV3 invasion,NTMT1 inhibitor
CCCCOc1ccc(C(=O)N2CCN(CCc3ccccn3)CC2)cc1,8.91µM*,-9.2%,16.9%,17.0,1.8%,0.7%
Cc1noc(-c2sc3c(c2-c2nc4ccccc4s2)CCNC3)n1,/,/,/,/,/,17.8%
CCOC(=O)CCNc1cc(N2CCc3ccccc3CC2)nc(-c2cccnc2)n1,/,/,/,/,/,-12.1%[57.5 µM]
COc1ccc(NC(=O)Cn2c(SCc3ccc(C)cc3)nc3cccnc32)cc1OC,i,3.55µM*,5.01µM*,49.3,-4.1%,-21.1%
COc1cc(C(=O)N2CCC(N3CCN(C)CC3)CC2)ccc1Nc1ncc2c(n1)N(C)c1ccccc1C(=O)N2C,/,/,/,/,10.8%,-13.7%
OC1C=C2C3CN(Cc4cc5c(cc43)OCO5)C2CC1O (stereo unspecified),/,/,/,/,/,-3.2%[57.5 µM]
O=S1(=O)N=C(Nc2nc3c(s2)CCCC3)c2ccccc21,/,11.2µM*,5.62µM*,/,/,/
O=C(O)c1c(Cl)c(Cl)c(Cl)c(Cl)c1-c1c2cc(I)c(=O)c(I)c-2oc2c(I)c(O)c(I)cc12,/,/,/,/,-5.0%,3.55µM*
CC(=O)Nc1ccc(-c2nnc(SCC(=O)c3ccc([N+](=O)[O-])cc3)o2)cc1,i,-14.4%,12.3%,64.0*,i,5.1%
O=C(/C=C/Nc1ccc(F)c(F)c1)c1cccs1,/,/,-20.8%,/,/,/
O=C(O)COc1ccccc1C1Nc2ccccc2-c2nnc(SCc3ccc(Cl)cc3)nc2O1 (stereo unspecified),i,1.6%,-14.3%,107.9*,-9.6%,-3.3%
COc1cc(C2c3c(-c4cc(C)ccc4O)n[nH]c3C(=O)N2CCCO)ccc1OCCC(C)C (stereo unspecified),i,26.5%,?,102.0*,?,11.1%
CCN1CCC(N(Cc2ccc3c(c2)OCO3)C(=O)Nc2ccc(Br)c(C)c2)CC1,i,-20.3%,?,80.0*,?,?
Cc1ccc(S(=O)(=O)Nc2cnccc2C(=O)Nc2nc(C(=O)O)cs2)cc1,/,/,/,/,/,24.5%
COc1cc(O)c(C(CC(=O)N2CCC[C@H](C)C2)c2ccc3c(c2)OCO3)c(OC)c1 (stereo partly specified),/,/,/,/,/,3.3%[228 µM]
Cc1ccc(NC(=O)CN2C(=O)COc3ccc(S(=O)(=O)N4CCCCC4)cc32)cc1Cl,i,12.4%,-9.7%,-29.9,-4.1%,3.7%
Cc1ccc(-n2ccnc(NCCc3ccc(S(N)(=O)=O)cc3)c2=O)c(C)c1,i,-14.4%,-20.1%,80.5*,i,1.2%
Cc1ccc(OCC(O)Cn2c(=N)n(CCN3CCCCC3)c3ccccc32)cc1 (stereo unspecified),i,-3.5%,12.6µM*,-1.0,8.91µM*,?
CCN(CC)S(=O)(=O)c1ccc2c(c1)N(CC(=O)NCCCN1CCN(c3cc(Cl)ccc3C)CC1)C(=O)CO2,i,?,?,77.6*,-26.3%,?
O=C(c1ccc(CSc2nc3ccncc3n2Cc2ccc(F)cc2)cc1)N1CCCCCC1,i,3.2%,-11.9%,61.4*,14.5%,-1.4%
O=C1CCCC2=C1C(c1[nH]ncc1Cl)NC(=NCc1ccoc1)N2 (stereo unspecified),/,/,/,/,/,8.9%
CC(C)(C)C1CCc2c(sc(NC(=O)CCC(=O)O)c2C(=O)Nc2ccccc2C(F)(F)F)C1 (stereo unspecified),i,31.5%,33.1%,43.5,i,44.7µM*
C=CCc1ccccc1OCCSc1nc(-c2ccc(C(C)(C)C)cc2)nc2cc(=O)[nH]n12,/,4.8%,7.8%,-1.9,?,/
CC(=O)O[C@H]1C[C@@H](O)C(C)(C)C2C[C@@H](OC(C)=O)[C@@]3(C)C4=CCC(C(CO)CC(O)C5OC5(C)C)[C@]4(C)CCC3[C@]21C (stereo partly specified),/,/,/,/,/,3.3%[12.6 µM]
CC(NC(=O)Cn1nnc(-c2ccncc2)n1)c1ccccc1 (stereo unspecified),/,1.8%,16.1%,/,/,/
SMILES,GALC G270D act,p53null 32C tox,p53null 39C tox,GPR32 ag,SKOV3 invasion,NTMT1 inhibitor
CN(C)CCCN1CCCN(C(=O)c2cccc(-c3cc(O)c4ncccc4c3)c2)C1,/,/,/,/,/,15.0%
CC(C)Oc1ccc(C(=O)Nc2nnc(SCC(=O)N3CCOCC3)s2)cc1,/,0.562µM*,0.631µM*,/,/,/
CC(=O)c1ccc(NC(=O)c2nc3ccccc3nc2N2CCCCC2)cc1,i,2.2%,-0.3%,-37.4,21.5%,?
O=C(Nc1ccc2oc(-c3cccnc3)nc2c1)c1ccc(-c2cccc(Cl)c2)o1,i,3.1%,-9.6%,-14.2,-16.4%,25.1µM*
COc1ccc(Oc2cc(NCCC(F)(F)F)c3ncc(-c4ccc(C(=O)NC5CC5)c(C)c4)n3n2)c(F)c1F,/,/,/,/,/,11.5%
Cc1ccc2scc(N3CCC(C)CC3)c(=O)c2c1,i,?,20µM*,-29.0,-22.0%,?
Cc1ccc(CSc2nc3ccc(NC(=O)COc4ccc(F)cc4)cc3s2)cc1,i,0.8%,-10.5%,88.2*,4.1%,1.5%
CC(C)(C)CC(=O)OCC(=O)[C@@]1(O)CC[C@H]2[C@@H]3CCC4=CC(=O)C=C[C@]4(C)[C@H]3[C@@H](O)C[C@@]21C,i,/,/,119.3*,/,12.7%[57.5 µM]
O=C(O)[C@H](Cc1ccccc1)Oc1ccc(-c2ccccc2)cc1,/,/,/,/,/,5.1%[57.5 µM]
FC(F)(F)c1ccccc1-c1nc(NCc2cccc3ccccc23)c2ccccc2n1,/,/,/,/,/,14.1%
CC(=O)Nc1sc2c(c1-c1ccc3c(c1)OCCCO3)CCNC2,/,/,/,/,/,-0.8%
O=C(C[C@@H]1C/C=C\CCC(=O)O[C@H](c2ccccc2)CNC1=O)NCc1ccc(Cl)cc1,/,/,/,/,/,16.8%
c1ccc2c(-c3cnn4cc(-c5ccc(OCCN6CCOCC6)cc5)cnc34)ccnc2c1,/,/,/,/,/,-15.0%[57.5 µM]
Cc1ccc(S(=O)(=O)c2cnc(SCC(=O)Nc3ccccc3C(F)(F)F)[nH]c2=O)cc1C,i,3.5%,-8.2%,-2.4,i,89.1µM*
COc1ccc(NC(=S)N2CCN(c3ccccn3)CC2)cc1OC,/,/,27.9%,/,/,/
O=C(NCCCN1CCCCC1)c1cc(Sc2ccc(Cl)cc2)nc2ccccc12,i,-4.6%,18.6%,-23.3,i,89.1µM*

# High-throughput results (PubChem)
